For 40 molecules, outcome and AC50 results are on record in PubChem BioAssay (EPA / NIEHS).

Values joined by “and” are separate entries in the source; they are usually repeats but may differ in a detail not shown here. Identical values can stand only once. Some structures have more than one record in an assay (separate samples or runs), and their calls can disagree. Active and inactive are the calls of the source. How the source made its calls: active means hit-call score of the fitted dose curve at least 0.9, where 1 is the maximum; inactive means score below 0.9.

Read-out in this experiment: Monocyte Chemoattractant Protein-1 (MCP1), CCL2 (gene 6347)
In words: BSK_LPS_MCP1: BioMAP Diversity Plus: LPS Assay for Monocyte Chemoattractant Protein-1 (MCP1) Biomarker Activity (AID 2283081).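 On AC50: co-culture stimulated with LPS.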 The following applies: primary human HUVEC with PBMC; actives raise or lower the signal. The procedure:
BSK_LPS is a cell-based, multiplexed-readout assay that uses umbilical vein endothelium and peripheral blood mononuclear cells, a human vascular primary cell co-culture, with measurements taken at 24 hours after chemical dosing in a 96-well plate.BSK_LPS_MCP1 is an assay component measured in the BSK_LPS assay. It measures MCP-1 antibody related to regulation of gene expression using ELISA technology.Data from the assay component BSK_LPS_MCP1 was analyzed into 1 assay endpoint. This assay endpoint, BSK_LPS_MCP1, was analyzed with bidirectional fitting relative to DMSO as the negative control and baseline of activity. Using a type of binding reporter, gain or loss-of-signal activity can be used to understand changes in the signaling as they relate to the gene CCL2. Furthermore, this assay endpoint can be referred to as a primary readout, because this assay has produced multiple assay endpoints where this one serves a signaling function. To generalize the intended target to other relatable targets, this assay endpoint is annotated to the cytokine intended target family, where the subfamily is chemotactic factor.
The levels of cell surface (or secreted, indicated by the prefix "s") biomarker endpoints were measured by ELISA. Overt cytotoxicity to cells in confluent adherent cultures (all systems other than the BT system) was assessed by measuring total protein levels using sulforhodamine B (SRB) staining in parallel cultures at the time of biomarker measurements, indicated as SRB endpoints. For proliferation assays for adherent cell types, individual cell types are cultured at sub-confluence and relative cell numbers quantified by SRB staining at time points optimized for each system (48 h: 3C and CASM3C systems; 72 h: BT and HDF3CGF systems; 96 h: SAg system). SRB was performed by staining cells with 0.1% SRB after fixation with 10% TCA and reading wells at 560 nm.Viability and proliferation of PBMC (T cells) was quantified by Alamar Blue reduction for the SAg and BT systems. For PBMC viability (referred to as PBMC Cytotoxicity within the assay endpoint names), cells were plated (75,000/well in a 96-well plate) and then chemical samples added for 1 h before addition of activators, SEB and TSST-1 (20 ng/mL final concentration each). Cells were incubated for 90 h. Then, Alamar Blue (20 uL/well) (Invitrogen, Cat DAL1100) was added for 6 h, and the plates were read with a fluorescence microplate reader at 546/580 nm (excitation/emission). For PBMC proliferation, cells were plated and activated as above but incubated for only 16 h prior to addition of Alamar Blue. Plates were read after 6 h.
With `CCCCC1C(=O)N(c2ccccc2)N(c2ccccc2)C1=O`, the outcome was inactive.
On the same count and under the same terms, the entry for `CCCCCCCCCCCC(C)=O` is “inactive”.
As a reminder, the AC50 is the midpoint of the concentration-response curve, whichever way the signal moves. Consider `c1ccc(Nc2cccc3ccccc23)cc1`, for which the AC50 was 27.8 µM (active) and 29.1 µM (active).
For `CC(CCC(=O)O)(c1ccc(O)cc1)c1ccc(O)cc1`, the outcome was inactive.
Same read-out and setting: next, `CCCCCCOC(=O)CCCCC(=O)OCCCCCC`: “inactive”; `CC(Cl)COP(=O)(OCC(C)Cl)OCC(C)Cl` (stereo unspecified): “inactive”.
For the molecule `Oc1ccc(/C=C/c2cc(O)cc(O)c2)cc1`, the AC50 is 20 µM (active).
Consider `C=CC(=O)NC(C)(C)C`, for which the result was inactive.
As for `Fc1ccc(Br)cc1`, the outcome was inactive.
The same measure, in the same setting: the entry for `CCOC(=O)C1=NN(c2ccc(Cl)cc2Cl)C(C)(C(=O)OCC)C1` (stereo unspecified) is “inactive”.
The same measure, in the same setting: the entry for `Nc1ccc(C(=O)O)cc1` is “inactive”.
Regarding `C=CC(=O)OCC(C)OCC(C)OCC(C)OC(=O)C=C` (stereo unspecified), the AC50 was 9.18 µM (active).
`C1CNCCN1`: the result was inactive.
The same measure, in the same setting: the entry for `O=C1CCCCCCCCCCCN1` is “inactive”.
Still for that read-out and setting: the entry for `CCC1(C)C(=O)N(Cl)C(=O)N1Cl` (stereo unspecified) is “inactive”.
On to `COc1ccc(C(=O)/C(Br)=C\C(=O)O)cc1`, for which the AC50 was 31.3 µM (active) and 27.4 µM (active).
As to `CCCCCCCCC(CO)CCCCCC` (stereo unspecified), the result was inactive.
The same measure, in the same setting: next, `CCCCCCC=O`: “inactive”.
For `c1ccc2sc(SSN3CCOCC3)nc2c1`, the result was inactive.
Still for that read-out and setting: the entry for `CCc1cccc(C)c1N(C(=O)CS(=O)(=O)O)C(C)COC` (stereo unspecified) is “inactive”; for `CCCC(C)C(=O)OCC` (stereo unspecified) it is “inactive”.
Still for that read-out and setting: the entry for `O=C(Cl)c1c(Cl)c(Cl)c(C(=O)Cl)c(Cl)c1Cl` is “inactive”; for `O=C(Oc1ccccc1)c1ccccc1C(=O)Oc1ccccc1` it is “inactive”.
The same measure, in the same setting: next, `Nc1cccc(N)n1`: “inactive”; `CCOC(=O)C1=NOC(c2ccccc2)(c2ccccc2)C1`: “inactive”.
Regarding `CCOC(=O)/C=C\C(=O)OCC`, the outcome was inactive.
On to `Nc1nc(N)nc(-c2ccccc2)n1`, for which the result was inactive.
Take `CC(C)c1cccc(C(C)C)c1N`: the result was inactive.
The same measure, in the same setting: the entry for `O=C(O)C(F)(F)C(F)(F)C(F)(F)C(F)(F)C(=O)O` is “inactive”.
Regarding `CCNc1nc(NC(C)(C)C)nc(OC)n1`, the result was inactive.
On the same count and under the same terms, next, `CCCCCC1=CCCC1=O`: “inactive”.
Turning to `CC=C(C)C(C)=O`, the outcome was inactive.
On the same count and under the same terms, the entry for `CCCCCCCCCCCC(=O)N(C)CC(=O)O` is “inactive”.
Still for that read-out and setting: next, `C=CC(=O)OCCCCCCCC(C)C`: “inactive”; `C=C(C)C(=O)OCCCCCCCCCCCC`: “inactive”.
Still for that read-out and setting: next, `Oc1ccccc1Cc1ccccc1O`: “inactive”; `Cc1ccc([N+](=O)[O-])cc1N`: “inactive”; `CCN1CN(CC)CN(CC)C1`: “inactive”.
`CC/C=C\CCOC(=O)c1ccccc1O`: the AC50 was 32.8 µM (active).
With `C[N+](C)(C)CCCNS(=O)(=O)C(F)(F)C(F)(F)C(F)(F)C(F)(F)C(F)(F)C(F)(F)C(F)(F)C(F)(F)F`, the outcome was inactive and the AC50 was 36.4 µM (active).
